DT40 TDP1 CPT = DT40-hTDP1 cell growth loss with CPT; chicken DT40 Tdp1-/-;hTDP1 cells + 20 nM CPT, ATP luminescence, 48 h; Potency, µM (series often up to 46.2 µM), without a hit: top-dose activity change, negative = growth inhibition, usual class: inhibitors; 420,000 compounds, 12% hits; AID 686979; further: potency means the concentration at half of the fitted maximal effect; nearly all actives have a fitted effect of over 55% in size
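Cell growth measured by CellTiter-Glo luminescence after a minimum 48 h, 37 C compound exposure with 20 nM CPT in Tdp1-knockout DT40 cells stably expressing hTDP1, seeded 400/well; qHTS titration format.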
IL-1B inflam inh = inhibitors of inflammasome signaling (IL-1 beta secretion). AID 743279. activity change, % at 57.5 µM. 360,000 compounds, 4.7% hits. THP-1 LPS/ATP IL-1B secretion, AlphaLISA, 16 h; stronger effect = lower value; in the data active means activity change below about -50%; inconclusive means mostly about -30% to -49%
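THP-1 cells pretreated 1 hr with compounds (up to 57.5 uM final), then stimulated with LPS (250 ng/mL final) plus ATP (1.25 mM final); secreted IL-1B measured by AlphaLISA after 16 hr, decreased signal indicating inhibition.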
DT40 TDP1 no CPT = qHTS for Inhibitors of human tyrosyl-DNA phosphodiesterase 1 (TDP1): qHTS in cells in absence of CPT; DT40 Tdp1-/- hTDP1 cells, no CPT, ATP luminescence, 48 h; Potency, µM (series often up to 46.2 µM), for the others: at the highest dose activity change, negative = growth inhibition, most hits filed as inhibitors; 420,000 compounds, 15% hits; AID 686978, 2013; further: potency means the concentration at half of the fitted maximal effect; nearly all actives have a fitted effect of over 55% in size
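Chicken DT40 Tdp1-/- cells complemented with human TDP1, screened without camptothecin (DMSO vehicle only), 400 cells/well. Compounds pin-transferred, cells incubated at 37 °C for at least 48 hr. Growth read as ATP-dependent luminescence (CellTiter-Glo, 30 min at RT).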
HT1080 IDH1KD tx = HT-1080 IDH1 knockdown cell toxicity (counter line); Potency, µM (doses to about 46.1 µM), inactives show at the top dose activity, negative = toxicity, actives largely listed as cytotoxic; 360,000 compounds, 2% hits; HT-1080 IDH1 knockdown viability, ATP luminescence, 48 h; AID 686971;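 further: potency means the concentration at half of the fitted maximal effect; 0% = DMSO wells and -100% = cell-free medium wells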
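Using the IDH1-knockdown HT-1080 line run in the same batch and compound series as the NT line, viability after 48 h at 37 °C was determined by CellTiter-Glo luminescence and expressed as % activity.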
HT1080NT lethal = kills 2HG-producing HT-1080-NT fibrosarcoma cells; Potency, µM (titrated, usually from 46.1 µM), for the others: at the top dose activity, negative = less viability, usual class: cytotoxic; HT-1080-NT fibrosarcoma viability, CellTiter-Glo ATP luminescence, 48 h; 360,000 compounds, 1.6% hits; AID 686970;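 further: NT is the 2HG producing partner of a matched IDH1 knockdown line; potency means the concentration at half of the fitted maximal effect; 0% = DMSO-treated cells and -100% = media-only wells without cells; nearly all actives have a fitted effect of over 55% in size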
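Read-out is CellTiter-Glo luminescence after 10 minutes at room temperature, following 48 hours' compound treatment of HT-1080-NT cells (750 cells/well, RPMI, 5% FBS, 37 degrees C).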
Numbers without * were called inactive; u = inconclusive; x = no result given; [ ] = another dose, or the depositor's remark. Only some compounds are listed: those with a hit (about 19% of all), similar ones and a draw of the others. Unless noted, the call rests on the fitted dose curve; in most records, active means well fitted curve in the direction sought with a large enough effect; inconclusive means small, poorly fitted or top-dose-only effect, or another doubt; inactive means no such curve, though single readings can be large; an effect the other way counts as inactive or inconclusive. Unless noted, on the % scale 0 is the no-effect control and ±100 the full control effect.

SMILES | DT40 TDP1 CPT | IL-1B inflam inh | DT40 TDP1 no CPT | HT1080 IDH1KD tx | HT1080NT lethal
CC1CCN(CC2CCN(C(=O)Nc3ccc(Br)cc3F)CC2)CC1 | -10% | x | -18% | x | x
Cc1ccccc1CS(=O)(=O)c1cnc2ccccc2n1 | u | -119* | 29µM* | u | 23µM*
CCOC(=O)c1ccccc1Nc1cn(C(C)=O)c2ccccc12 | 3.7µM* | 25 | 4.6µM* | u | u
CC(C)CC(NC(=O)c1ccc(Cl)cc1)C(=O)OCc1cc([N+](=O)[O-])cc2c1OCOC2 (stereo not drawn) | 1% | 16 | -29% | -9% | -1%
CCOc1cccc2sc(N(CCCN(C)C)C(=O)c3ccc(S(=O)(=O)N(CC)Cc4ccccc4)cc3)nc12 | u | -90* | u | 23µM* | u
CC1=C(C(=O)Nc2ccc(C)cc2)C(c2ccco2)NC(=O)N1 (stereo not drawn) | -6% | 13 | -10% | 4% | 1%
O=C(/C=C/c1ccco1)NC(=S)Nc1ccc(N2CCCC2)cc1 | 23µM* | -16 | 15µM* | u | u
O=C(CSc1nc2ncccc2o1)Nc1cccc(C(F)(F)F)c1 | -22% | x | -20% | x | x
CCc1nnc(NC(=O)CSc2nnc(-c3ccccc3O)n2-c2ccc(C)cc2)s1 | u | 25 | u | 13µM* | 13µM*
CCCCCCCCCCCC[n+]1ccc(/C=C/c2c[nH]c3ccccc23)c2ccccc21 | 2.5µM* | x | 2.2µM* | x | x
CCc1nc2c(OCc3cc(Cl)cc(Cl)c3)cccn2c1N(C)C(=O)Nc1ccccc1OC | 23µM* | 0 | u | u | u
Cc1cc2ccccc2nc1-c1ccccc1F | 2% | 18 | u | 10% | 11%
CC(C)NC(=S)N=Nc1c(O)[nH]c2ccc([N+](=O)[O-])cc12 | u | 32 | u | u | u
COCCCNC(=O)/C(C#N)=C/c1c(N2CCN(C)CC2)nc2c(C)cccn2c1=O | 9% | 32 | 3% | 17% | 1%
CCOC(=O)C(Sc1cc(-c2ccccc2)nc2ncnn12)C(C)=O (stereo not drawn) | u | -19 | 18µM* | -27% | u
O=c1c2ccccc2nc(/C=C/c2cccc([N+](=O)[O-])c2)n1CCCO | -28% | 0 | u | u | -22%
COc1ccc(S(=O)(=O)N2CCN(Cc3cccc([N+](=O)[O-])c3)CC2)cc1 | 8% | u | u | 8% | 14%
CC(C)NC(=O)C1(C)CN(S(C)(=O)=O)CC(=O)N1CC(F)(F)F (stereo not drawn) | 24% | -13 | 22% | -11% | 4%
CCn1cc(C(=O)N2CCCC(CO)(Cc3ccccc3C)C2)cn1 (stereo not drawn) | -1% | 32 | 12% | 15% | 12%
CCCC(=O)Nc1ccc(C(=O)NNC(=O)c2cccc([N+](=O)[O-])c2)cc1 | -4% | -3 | -10% | 0% | -3%
Cc1cc(NC(=O)CSc2nc3ccccc3c(=O)n2Cc2ccccc2)no1 | -3% | 2 | -26% | -6% | -16%
O=C(c1ccoc1)N1CCC2(CC1)Oc1ccc(Cl)cc1C(=O)C21CC(c2ccc(Cl)cc2)=NO1 (stereo not drawn) | 21µM* | u | u | -3% | -1%
COCC(=O)N1C[C@H]2CON(C)[C@H]2C[C@H]1c1cccc(-c2ccccc2)c1 | -15% | 0 | -22% | 1% | 1%
O=C(Nc1nnc(-c2ccc3c(c2)CCCC3)o1)C1CCCCC1 | 15µM* | -2 | u | 6% | -1%
COc1cc(-c2cnc3c(NC=O)cc(-c4ccsc4)cn23)cc(OC)c1OC | 0.18µM* | 135 | 0.16µM* | u | u
COc1ccc(CC2(CO)CCN(CC3=Cc4cc(Cl)ccc4OC3)CC2)cc1 | 13µM* | -87* | 6.5µM* | 23µM* | 15µM*
COCc1cc(N2CCOCC2)nc(-c2ccccc2)n1 | 23µM* | u | u | -2% | -6%

High-throughput results as filed in PubChem.
